Assay results from PubChem BioAssay AID651744 (Broad Institute, 2012).
The whole screen tested about 5,600 compounds, of which about 3,100 (55%) were called active. Another 3% or so got no clear call; they are omitted. The set was probably picked from earlier hits. A selection follows. Values without a mark were called inactive.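 The calls were made as follows: active = mean loss of cell viability signal at or above a set limit, and enough replicates individually reaching it; inconclusive = meets only the mean limit or only the replicate share; inactive = meets neither condition.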

assay: viability loss of mouse 3T3 cells – cell-based, cherry-pick, single point, set 2, cytotoxicity control, confirmation (AID 651744); settings: NIH/3T3 viability, CellTiter-Glo ATP luminescence, 90 h; at 24.9 µM; active compounds read high;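 also: 0% = median of neutral control wells and 100% = median of positive control wells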

SMILES | inhibition
O=S(=O)(c1ccccc1)N1CC[C@@H]2[C@@H](CO)Nc3ccc(C#Cc4cccc(F)c4)cc3[C@@H]21 | 52.5% (active)
Cc1ccc(S(=O)(=O)Nc2ccc3c(c2)C(=O)N([C@H](C)CO)C[C@H](C)[C@H](CN(C)C(=O)Nc2ccc(F)cc2)OCCCC[C@H](C)O3)cc1 | 1.65%
C[C@@H]1CN([C@@H](C)CO)C(=O)c2cc(NC(=O)Cc3ccccc3)ccc2O[C@@H]1CN(C)Cc1ccc(Oc2ccccc2)cc1 | 104% (active)
C[C@@H]1CN([C@H](C)CO)C(=O)c2cc(C#CC3CCCCC3)cnc2O[C@@H]1CN(C)C(=O)NC1CCCC1 | 75.6% (active)
C[C@H](CO)N1C[C@H](C)[C@@H](CN(C)S(=O)(=O)c2cccc(F)c2)OCc2ccccc2-c2c(n(C)c3ccccc23)C1=O | 4.71%
C[C@@H]1CN([C@@H](C)CO)S(=O)(=O)c2ccc(C#Cc3ccc(F)cc3)cc2O[C@H]1CN(C)C(=O)NC1CCCC1 | 90.7% (active)
C[C@@H]1CCCCO[C@H](CN(C)Cc2ccc(Cl)c(Cl)c2)[C@H](C)CN([C@@H](C)CO)C(=O)c2cc(NC(=O)C3CCCCC3)ccc2O1 | 50.7% (active)
O=C(Nc1cc(Cl)cc(Cl)c1)N[C@H]1CC[C@@H](CCNS(=O)(=O)c2cccc(F)c2)O[C@H]1CO | 57.3% (active)
C[C@@H]1CN([C@H](C)CO)C(=O)c2cc(NC(=O)Nc3ccc(F)cc3)ccc2O[C@@H](C)CCCCO[C@H]1CN(C)Cc1ccc(Cl)c(Cl)c1 | 81.1% (active)
OC[C@@H]1[C@H](c2ccc(C#CC3CC3)cc2)[C@@H]2CN(CCC(F)(F)F)CCCCN12 | 102% (active)
C[C@@H]1CN([C@H](C)CO)C(=O)Cc2cc(NC(=O)c3ccncc3)ccc2O[C@H]1CN(C)Cc1ccc(-c2ccccc2)cc1 | 102% (active)
C[C@@H]1CCCCO[C@H](CN(C)Cc2ccccc2)[C@@H](C)CN([C@@H](C)CO)C(=O)c2cc(NC(=O)Nc3ccc(F)cc3)ccc2O1 | 103% (active)
COc1ccccc1NC(=O)N1CCCCN2[C@H](C1)[C@H](c1ccc(-c3ccccc3)cc1)[C@@H]2CO | 14.8%
CN1c2ccc(-c3ccccc3)cc2[C@H]2[C@H](CCN2C(=O)Cc2ccccn2)[C@H]1CO | 9.27%
C[C@@H]1CCCCO[C@H](CN(C)Cc2ccc(C(F)(F)F)cc2)[C@H](C)CN([C@H](C)CO)C(=O)c2cc(NC(=O)Nc3ccc(F)cc3)ccc2O1 | -19.7%
Cc1cccc(-c2ccc([C@@H]3[C@@H](CO)N4CCCCN(S(=O)(=O)c5cccs5)C[C@H]34)cc2)c1 | 95.2% (active)
O=C(c1ccncc1)N1CCCCN2[C@H](CO)[C@H](c3ccc(-c4ccccc4)cc3)[C@H]2C1 | 5.4%
C[C@@H]1CCCCO[C@H](CN(C)S(=O)(=O)c2ccc(F)cc2)[C@H](C)CN([C@@H](C)CO)C(=O)c2cc(NS(=O)(=O)c3ccccc3)ccc2O1 | -19.2%
CC(C)(O)C#Cc1ccc([C@@H]2[C@H](CO)N3CCCCN(C(=O)c4cccc(F)c4)C[C@@H]23)cc1 | 1.66%
CCCN(C)C[C@@H]1Oc2cc(C#Cc3ccc(F)cc3)ccc2S(=O)(=O)N([C@H](C)CO)C[C@H]1C | 105% (active)

SMILES | inhibition
Cc1cc(C(=O)Nc2cccc3c2O[C@@H](CN(C)Cc2ccc(C(=O)Nc4ccccc4N)cc2)[C@H](C)CN([C@@H](C)CO)C3=O)n(C)n1 | 10.2%
C[C@H]1CN([C@@H](C)CO)S(=O)(=O)c2ccc(C3=CCCC3)cc2O[C@@H]1CN(C)Cc1ccccc1 | 103% (active)
C[C@H]1CN([C@@H](C)CO)C(=O)c2cccc(NS(=O)(=O)c3cn(C)cn3)c2O[C@@H]1CN(C)CC1CCCCC1 | 0.698%
Cc1ccc(S(=O)(=O)N(C)C[C@@H]2Oc3c(NC(=O)c4nc5ccccc5s4)cccc3C(=O)N([C@H](C)CO)C[C@@H]2C)cc1 | 49% (active)
C[C@H]1CN([C@@H](C)CO)S(=O)(=O)c2ccc(C3=CCCCC3)cc2O[C@@H]1CN(C)Cc1ccccc1 | 106% (active)
N#C[C@@H]1[C@@H](c2ccccc2)[C@@H](CO)N1C(=O)Cc1ccccc1 | 17%
C[C@@H]1CN([C@H](C)CO)S(=O)(=O)c2ccc(C#CCC3CCCC3)cc2O[C@H]1CN(C)C(=O)CC1CC1 | 103% (active)
C[C@@H]1CN([C@@H](C)CO)C(=O)CCCn2cc(nn2)CO[C@@H]1CN(C)S(=O)(=O)c1ccccc1F | -3.5%
O=C(NCc1ccccn1)[C@@H]1[C@@H](CO)[C@@H]2Cn3c(ccc(/C=C/c4ccccc4)c3=O)[C@H]1N2CC1CC1 | 47.4% (active)
COc1ccc(NC(=O)N(C)C[C@@H]2Oc3c(NC(=O)NC4CCCCC4)cccc3C(=O)N([C@@H](C)CO)C[C@@H]2C)cc1 | 2.03%
C[C@H]1CCCCO[C@H](CN(C)Cc2ccccc2)[C@@H](C)CN([C@@H](C)CO)C(=O)c2cc(NC(=O)c3ccccc3)ccc2O1 | 40.7% (active)
C[C@@H]1CCCCO[C@H](CN(C)C(=O)Nc2ccc(C(F)(F)F)cc2)[C@H](C)CN([C@H](C)CO)C(=O)c2cc(NC(=O)Nc3ccc(C(F)(F)F)cc3)ccc2O1 | -27.4%
C[C@@H]1CN([C@@H](C)CO)S(=O)(=O)c2ccc(C#CCN(C)C)cc2O[C@H]1CN(C)C(=O)C1CC1 | 15.6%
CC(C)CC#Cc1ccc2c(c1)O[C@H](CN(C)Cc1cccnc1)[C@H](C)CN([C@@H](C)CO)S2(=O)=O | 97% (active)
C[C@H]1CN([C@@H](C)CO)S(=O)(=O)c2ccc(C#CCN(C)C)cc2O[C@@H]1CN(C)Cc1ccc(F)cc1 | 105% (active)
CNC[C@H]1OCCCC[C@H](C)Oc2ccc(NC(=O)Nc3c(C)noc3C)cc2C(=O)N([C@H](C)CO)C[C@H]1C | 11.5%
C[C@@H]1CN([C@H](C)CO)C(=O)c2cccc(NC(=O)c3cnccn3)c2O[C@@H]1CN(C)Cc1ccc(C(=O)Nc2ccccc2N)cc1 | 68.5% (active)
C[C@H](CO)N1C[C@H](C)[C@H](CN(C)S(=O)(=O)c2cccc(F)c2)Oc2ncc(/C=C/c3ccccc3)cc2C1=O | 76% (active)
COc1cccc(S(=O)(=O)N2CCCCN3[C@H](CO)[C@H](c4ccc(-c5ccncc5)cc4)[C@H]3C2)c1 | 36.2% (active)
CCc1cnc(N2[C@H](C#N)[C@H](c3ccc(C4=CCCC4)cc3)[C@@H]2CO)s1 | 7.03%
